# Test results reported in PubChem BioAssay AID1259343 (VanderVen Lab, College of Veterinary Medicine, Cornell …, 2017).
# In all, about 6,200 compounds went through this assay and about 2,900 (47%) were called active. Cut-off read from the data, not from the text of the source: active = inhibition above about 50%; inactive = the rest. So high a share suggests a set chosen from earlier hits. Some of the results follow.
# Test: Mycobacterium tuberculosis growth inhibition, primary screen (AID 1259343)
# Details: inhibition: at 10 µM, stronger effect = higher value; outcome: 10 uM
row,SMILES,inhibition
1,OCC1(Cc2ccccc2F)CCCN(Cc2nc(-c3ccccc3)cs2)C1 (centres undefined),13.4% (inactive)
2,CC(C)NC(=S)NN=Cc1cccs1,100% (active)
3,O=c1ccc(-c2cccc(Br)c2)nn1Cc1ccccc1,22.6% (inactive)
4,O=S(=O)(Nc1ccc2ccccc2c1)c1ccc(F)c(F)c1F,84.5% (active)
5,O=C(c1cccs1)c1coc2ccc(Cl)cc2c1=O,43.6% (inactive)
6,c1ccc(COC2CCN(CCOc3ccccc3)CC2)cc1,50.1% (active)
7,CC(O)CNCCCCOc1ccc(OCc2ccccc2)cc1 (centres undefined),96.8% (active)
8,CCCn1ccnc1SCC(=O)NC(=O)NC12CC3CC(CC(C3)C1)C2,32.7% (inactive)
9,CCC1C=CCN1C(=O)c1cc(COc2ccc3sc(C)nc3c2)on1 (centres undefined),94.8% (active)
10,CC(C)(C)C(=O)/C=c1/[nH]c(=O)/c(=C/c2ccc(F)c(Br)c2)s1,101% (active)
11,COc1ccc(-c2nc(Nc3ccc(F)cc3)c3ccccc3n2)cc1,26.9% (inactive)
12,CCCCN(C)C(=O)c1ccc(Nc2nc(C(N)COCc3ccccc3)cs2)nc1 (centres undefined),64.2% (active)
13,CC1CCN(c2ncnc3c2cnn3Cc2ccc(Cl)cc2)CC1,62.6% (active)
14,COc1cc(C=Nc2ccc3ncccc3c2)cc(OC)c1OC,-5.15% (inactive)
15,O=[N+]([O-])c1ccc(Oc2ccc([N+](=O)[O-])cc2)cc1,98.6% (active)
16,COc1ccc(OCCSCc2nc3sc4c(c3c(=O)[nH]2)CCC(C)C4)cc1 (centres undefined),54.4% (active)
17,NC1=NN(c2ccccc2)CC1,82.6% (active)
18,CCCc1cccc(C)c1O,42.4% (inactive)
19,Cc1ccc(-c2cc(C(F)(F)C(F)F)[nH]n2)cc1,86.5% (active)
20,O=C(c1ccccc1)n1sc(=O)c2ccccc21,61.1% (active)
21,CCC/C=C/c1cccc(C(=O)NCC)c1,79.3% (active)
22,N#Cc1cccc(OCc2noc(-c3ccsc3)n2)c1,34.2% (inactive)
23,NC(Cc1cnc[nH]1)C(=O)Nc1ccc2ccccc2c1 (centres undefined),72.9% (active)
24,C=CCN(CC(O)COc1ccccc1)CC1CC(c2ccccc2)=NO1 (centres undefined),20.8% (inactive)
25,Cc1oc2nc[nH]c(=O)c2c1C(=O)Nc1ccc(C(C)(C)C)cc1,39.2% (inactive)
26,Clc1ccc(Cn2ncc3c(Nc4ccc(Cl)cc4)ncnc32)cc1,9.84% (inactive)

row,SMILES,inhibition
1,Nc1ccc(S(=O)(=O)Nc2ccnn2-c2ccccc2)cc1,55.2% (active)
2,CC(C)Nc1ncccc1C(=O)NCCc1cccc(Cl)c1,15.2% (inactive)
3,COC(=O)c1ccc(CSc2ncnc3c2nnn3Cc2ccccc2)o1,26.9% (inactive)
4,O=C(Nc1nc(-c2ccc(Br)s2)cs1)c1ccc(Br)s1,81.8% (active)
5,COC(=O)c1ccc(OCCCCOc2ccccc2OC)cc1,80.9% (active)
6,CCCc1ccc(NC(=O)c2cnc(C)cn2)cc1,100% (active)
7,Cc1cc(=O)[nH]c(-n2nc(C)cc2NC(=O)C(c2ccccc2)c2ccccc2)n1,101% (active)
8,Clc1ccccc1C(c1ccccc1)(c1ccccc1)n1ccnc1,68.1% (active)
9,Cc1nn2c(-c3ccccc3Cl)cc(C(=O)O)nc2c1-c1ccccc1,71.1% (active)
10,COC(=O)C(Nc1ccc(OC)cc1)(c1cc(OC)c(O)c(OC)c1)C(F)(F)F (centres undefined),84% (active)
11,Cc1ccc(-c2nc(-c3ccc(Br)cc3)no2)cc1,11.5% (inactive)
12,CCCS(=O)(=O)NCc1nc(NCCCc2ccccc2)c2ccccc2n1,33.8% (inactive)
13,COc1ccc(-c2noc(CN3CCC(c4nc5ccccc5o4)CC3)n2)cc1,81.3% (active)
14,Cc1c(C(=O)NCc2ccccc2C(F)(F)F)sc(=O)n1Cc1ccccc1F,21% (inactive)
15,S=c1nc(-c2ccc(Br)cc2)[nH][nH]1,-31.4% (inactive)
16,O=S(=O)(Nc1ccc(Cl)c(Cl)c1)c1cccs1,20.9% (inactive)
17,Cc1ccc(C2(O)CCN(c3noc(-c4ccccc4)n3)CC2)nc1,16.2% (inactive)
18,Cc1csc2cc(C(=O)NC3CC(C)CC(C)(C)C3)cnc12 (centres undefined),41% (inactive)
19,CCCCc1ccc(NC(=O)COC(=O)C23CCC(=O)N2CCS3)cc1 (centres undefined),95.3% (active)
20,CCC1CCCCN1C(=O)c1ccc(-c2cccc(Cl)c2)s1 (centres undefined),81.8% (active)
21,O=c1ccc([N+](=O)[O-])ccc1Nc1ccccn1,82.3% (active)
22,COc1cc(/C=C/C(=O)O)ccc1O,37.7% (inactive)
23,CCc1cc(=O)[nH]c(-n2nc(C)cc2NC(=O)c2cccc3ccccc23)n1,13.9% (inactive)
24,COc1cccc(-c2cn3c(C(=O)Nc4ccccn4)csc3n2)c1,75.6% (active)
25,COc1ccc(-c2noc(Cc3ccc(F)c(Br)c3)n2)cn1,58.1% (active)
26,O=C1CCCc2c1[nH]c1ccc(-c3ccccc3CO)cc21,90.3% (active)

row,SMILES,inhibition
1,O=C(Nc1ccc(F)cc1F)N1CCC(Cc2ccc(C(F)(F)F)cc2)CC1,62.3% (active)
2,c1ccc2c(c1)C(=NC1CCCCC1)NC2=NC1CCCCC1,62.3% (active)
3,N#Cc1cccc(NC(=O)c2cc(Cl)c3c(c2)OCCCO3)c1,56.4% (active)
4,CCCCCCCOc1ccc(C(C)=NOC)cc1,41.4% (inactive)
5,Cc1ccc(OCc2cc(C(=O)N3CCC(C(=O)c4ccccc4)CC3)no2)cn1,inactive
6,CC(C)(C)c1ccc(-c2csc(NC=C(C#N)C#N)n2)cc1,75.2% (active)
7,Cc1ccc(Cl)cc1NC(=O)CN1CCc2ccccc2C1,91.4% (active)
8,CN(CCOc1ccccc1)C(=O)c1cc(COc2c(F)cccc2F)on1,84.2% (active)
9,COc1cc(C(=O)C=Cc2ccc(OC(F)F)cc2)ccc1O,17.6% (inactive)
10,COc1ccc2c(=O)c3c(oc2c1)C(=O)N(c1nccs1)C3c1ccc(C(C)(C)C)cc1 (centres undefined),5.45% (inactive)
11,CN(Cc1cnc2ccccn12)C(=O)c1cc(COc2cncc(Cl)c2)on1,62.9% (active)
12,COc1ccc(NCc2ccc(OC)c(Br)c2)cn1,-17.8% (inactive)
13,CSC(Nc1ccc(Br)cc1)=C(C#N)C#N,101% (active)
14,Oc1ccc(Oc2ncc(Cl)cc2Cl)cc1,38.9% (inactive)
15,Fc1ccc(C2C=C(c3ccccc3)Nc3nc(C(F)(F)F)nn32)cc1F (centres undefined),3.02% (inactive)
16,COc1ccccc1-c1c(C)nn2c(NC(C)c3ccccc3)cc(C)nc12 (centres undefined),5.58% (inactive)
17,CC(=O)c1ccc(C(=O)N(C)C(C)c2ccc(Cl)cc2)s1 (centres undefined),25.1% (inactive)
18,Cc1csc(NC(=O)c2ccnc(N(C)C)c2)n1,-4.65% (inactive)
19,C=CCNCC(=O)N(Cc1ccccc1)Cc1ccc(C)s1,21.1% (inactive)
20,O=C(Cc1cc(-c2cc3ccccc3o2)on1)Nc1cccc(F)c1,38.6% (inactive)
21,O=C(Nc1cccc2cnccc12)OCC(F)(F)F,72.3% (active)
22,O=C(O)CC1SC(=NN=C2c3ccccc3-c3ccccc32)NC1=O (centres undefined),24.2% (inactive)
23,CCCOCCn1cc(C2CC=CCC2)nn1 (centres undefined),75.7% (active)
24,O=C1NC(C2=Cc3cc(Cl)ccc3OC2)Nc2ccccc21 (centres undefined),0.99% (inactive)
25,O=C(CCc1ccccc1)C1CCCN(Cc2nc(-c3ccc(Cl)cc3)no2)C1 (centres undefined),73.2% (active)
26,Oc1ccc(CCNc2nccc(C3CCCC3)n2)cc1,51.5% (active)

row,SMILES,inhibition
1,CC(NC(=O)c1cc(Cl)ccn1)c1cccc(OC(F)F)c1 (centres undefined),70.3% (active)
2,CN(Cc1cc(-c2ccncc2)no1)Cc1ccc(C2CCCCO2)s1 (centres undefined),27.1% (inactive)
3,C=CCOc1cccc(C2c3c(oc4ccc(C)cc4c3=O)C(=O)N2c2nccs2)c1 (centres undefined),1.57% (inactive)
4,COc1cccc(-c2cc(C(=O)O)nc3cc(C(C)(C)C)nn23)c1,100% (active)
5,O=C(NN=Cc1ccncc1)c1cc(-c2ccc(Cl)s2)[nH]n1,16.5% (inactive)
6,CC(CC(=O)Nc1ccccc1-c1nn[nH]n1)CC(C)(C)C (centres undefined),-15.1% (inactive)
7,COc1ccc2nc(C(=O)NCC(C)c3ccccc3)ccc2c1 (centres undefined),52.4% (active)
8,Cc1ccn2cc(C(=O)Nc3nc4ccccc4s3)nc2c1,50.8% (active)
9,CC1(C)Oc2ccc(NC(=O)c3ccnc(NC4CC4)c3)cc2O1,-11.8% (inactive)
10,CC1CCc2c(sc(NC(=O)CN3CCOC(C)C3)c2C#N)C1 (centres undefined),30.6% (inactive)
11,CC(=NN=C1NC(=O)CS1)c1cc2ccccc2oc1=O,91.1% (active)
12,CC(C)=CCc1c(O)cc2occ(-c3ccc4c(c3)OCO4)c(=O)c2c1O,68.8% (active)
13,Cc1ccc(C(=O)O)cc1OCc1csc(Br)c1,7.03% (inactive)
14,c1ccc(Cn2nnc3c(Sc4ncco4)ncnc32)cc1,68.9% (active)
15,COC(=O)Cc1ccc(NC(=O)c2cnccn2)cc1,87.5% (active)
16,CSc1nsc(SC)c1NC(=O)OC1CCCCC1,11.5% (inactive)
17,O=C1CSC(=NN=Cc2cc(Br)ccc2O)N1,102% (active)
18,CC(C)(C)c1cc2nc(C(=O)O)cc(-c3ccccc3F)n2n1,62.4% (active)
19,CN(Cc1ccc(Cl)cc1)c1nccc(-c2cc(C(=O)O)ccn2)n1,17.6% (inactive)
20,CCN(CC)CCCC(C)NC(=O)c1cc(-c2ccc(OC)cc2)nc2cc(C(C)(C)C)nn12 (centres undefined),58.1% (active)
21,O=C(COc1cccc(F)c1)N1CCC(c2ccc(O)cc2)CC1,39.3% (inactive)
22,Cc1nn(S(=O)(=O)c2cccc([N+](=O)[O-])c2)c(C)c1S(=O)(=O)N1CCCC(C)C1 (centres undefined),-15.4% (inactive)
23,Cc1nc(-c2ccc(Cl)cc2)nc(N2CCNCC2)c1Cc1ccccc1,97.6% (active)
24,c1cc2c(cc1[C@H]1OC[C@H]3[C@@H]1CO[C@H]3c1ccc3c(c1)OCO3)OCO2,49% (inactive)
25,O=c1ccc(-c2ccco2)nn1Cc1cccc2ccccc12,37% (inactive)
26,O=C(CCC1CCCC1)N1CCc2ccc(O)cc2CC1,92.6% (active)
